This is an account of results in PubChem BioAssay (Tox21).

A number with no mark means an inactive call. Records with an inconclusive call do not appear. The source made the active and inactive calls. Unless noted, calls come from the whole dose curve.
% is set by controls: 0 for no effect and ±100 for the full control effect.

Chain of Thyrotropin-releasing hormone receptor (Homo sapiens) (P34981 whole entry, looked up): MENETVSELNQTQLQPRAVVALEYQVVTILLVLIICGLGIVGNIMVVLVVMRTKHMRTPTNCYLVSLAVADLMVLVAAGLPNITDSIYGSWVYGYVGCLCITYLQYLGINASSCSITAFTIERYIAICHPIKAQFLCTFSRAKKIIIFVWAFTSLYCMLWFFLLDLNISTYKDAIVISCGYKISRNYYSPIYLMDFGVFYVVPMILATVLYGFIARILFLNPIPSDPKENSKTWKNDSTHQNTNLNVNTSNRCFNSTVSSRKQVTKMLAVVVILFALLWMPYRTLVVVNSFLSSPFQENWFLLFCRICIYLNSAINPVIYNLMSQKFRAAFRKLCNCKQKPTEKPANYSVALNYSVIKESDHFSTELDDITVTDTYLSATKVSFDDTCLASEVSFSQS

System in one assay: not listed separately
Briefly: qHTS assay to identify small molecule agonists of the TGF-beta/Smad signaling pathway (AID 1346859; active = well fitted activation curve with a large enough effect in the signal ratio in the repeat runs, not every such curve was filed as active; the % refers to the signal ratio). The conditions noted are these: SBE-bla HEK293T, TGF-beta/Smad beta-lactamase reporter, 5 h; series mostly up to 76.8 µM; activation: at the top concentration. The procedure, abridged:
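HEK 293T cells stably carrying a beta-lactamase reporter driven by the Smad binding element were seeded overnight, exposed to DMSO-dissolved compounds for 5 hr at 37 C, 5% CO2, then loaded with FRET substrate for 2 hr at room temperature.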
On the technique in general: qHTS replaces the single test concentration by a dilution series.
For `CC(NN)c1ccccc1` (configuration not stated), the activation was 1.03% [at 15.8 µM].

As to `CC(C)(C)C(=O)OCOC(=O)C1N2C(=O)CC2S(=O)(=O)C1(C)C` (configuration not stated), the “activation” value is 3.8% [at 35.3 µM].

For the compound `O=C(N/N=C/c1ccccc1O)c1ccncc1`, the “activation” value is -3.22% [at 35.3 µM].

Consider `N/C(=N\N=C\c1ccc(Cl)cc1)N/N=C/c1ccc(Cl)cc1`, for which the “activation” value is 4.64% [at 35.3 µM].

Regarding `Cc1ccc(O)c(C(C)(C)C)c1`, the “activation” value was -6.95%.

Regarding `CCCCCCCCCCC=O`, the “activation” value is 0.394%.

With `CCCCCCCCOc1ccccc1C(=O)Nc1ccc(C(=O)OCC[N+](C)(CC)CC)cc1`, the “activation” value was -3.84% [at 35.3 µM].

As for `C[C@]12CCC(=O)C=C1CC[C@@H]1[C@@H]2[C@@H](O)C[C@@]2(C)[C@H]1CC[C@]2(O)C(=O)COC(=O)CCC(=O)O`, the “activation” value was 0.116% [at 35.3 µM].

On to `Cc1onc(-c2c(Cl)cccc2Cl)c1C(=O)N[C@@H]1C(=O)N2[C@@H]1SC(C)(C)[C@@H]2C(=O)O`, for which the “activation” value was -2.22% [at 35.3 µM].

As to `CCN(CC)CCNC(=O)c1c(C)[nH]c(/C=C2\C(=O)Nc3ccc(F)cc32)c1C`, the “activation” value was 2.6% [at 35.3 µM].

For `CCCCCCCCS(=O)C(C)Cc1ccc2c(c1)OCO2` (configuration not stated), the “activation” value is -4.84%.

As for `CCCCC(CC)COP(=O)(O)OCC(CC)CCCC` (configuration not stated), the Potency entry is “inactive”.

On to `Clc1ccc(C(Cn2ccnc2)OCc2ccc(Sc3ccccc3)cc2)c(Cl)c1` (configuration not stated), for which the “activation” value was 3.41% [at 35.3 µM].

For `N=C1C=CC(=C(c2ccc(N)cc2)c2ccc(N)cc2)C=C1`, the “activation” value was -6.73%.

Turning to `NC(=O)NS(=O)(=O)c1ccc(N)cc1`, the “activation” value was 3.69% [at 35.3 µM].

Turning to `O=c1cc(-c2ccc(O)cc2)oc2cc(O)cc(O)c12`, the Potency result was “inactive”.

With `O=C(Oc1ccccc1)c1ccccc1C(=O)Oc1ccccc1`, the “activation” value is 0.175%.

In the case of `CN(C)c1ccc(C2(c3ccc(N(C)C)cc3)OC(=O)c3cc(N(C)C)ccc32)cc1`, the “activation” value is 16.4%.

`CCC1=C[C@@H]2CN(C1)Cc1c([nH]c3ccccc13)[C@@](C(=O)OC)(c1cc3c(cc1OC)N(C)[C@H]1[C@@](O)(C(=O)OC)[C@H](OC(C)=O)[C@]4(CC)C=CCN5CC[C@]31[C@@H]54)C2`: the “activation” value was -6.89% [at 35.3 µM].

For the compound `Cc1onc(-c2ccccc2Cl)c1C(=O)N[C@@H]1C(=O)N2[C@@H]1SC(C)(C)[C@@H]2C(=O)O`, the “activation” value was -3.52% [at 35.3 µM].

For the compound `CC(C)(C)CC(C)(C)c1ccc(OCCOCC[N+](C)(C)Cc2ccccc2)cc1`, the Potency entry was “inactive”.

The target of the next assay is Thyrotropin-releasing hormone receptor (Homo sapiens) (UniProt P34981). Briefly: qHTS assay to identify small molecule antagonists of the thyrotropin-releasing hormone receptor (TRHR) signaling pathway (AID 1346877; active = well fitted inhibition curve with a large enough effect in the repeat runs, not every such curve was filed as active). The conditions noted are these: TRHR-HEK293, TRH-induced calcium fluorescence, antagonist mode; series mostly up to 51.3 µM; activity, negative = inhibition: at the top concentration. The procedure, abridged:
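Following an 18 h incubation at 37 °C and a 2 h calcium dye load, TRHR-HEK293 cells were exposed to compound (5 min, room temperature) and challenged with TRH, 1 nM final.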
For `CCCCC(CC)CN=C(N)NC(N)=NCCCCCCN=C(N)NC(N)=NCC(CC)CCCC` (configuration not stated), the “activity, negative = inhibition” value was 3.22% [at 23.6 µM].

With `CCCCCCCC[P+](CCCCCCCC)(CCCCCCCC)CCCCCCCC`, the “activity, negative = inhibition” value was 0.33%.

As to `CC(C)(C)C(=O)OCOC(=O)C1N2C(=O)CC2S(=O)(=O)C1(C)C` (configuration not stated), the “activity, negative = inhibition” value was 3.29% [at 23.6 µM].

For the compound `O=C(N/N=C/c1ccccc1O)c1ccncc1`, the “activity, negative = inhibition” value was 1.73% [at 23.6 µM].

Consider `CCN(Cc1cccnc1)C(=O)c1cccc(Cl)c1[C@]1(C)C(=O)N(Cc2ccc(OC)cc2OC)c2ccc(Cl)cc21`, for which the “activity, negative = inhibition” value is -3.92%.

For the compound `N/C(=N\N=C\c1ccc(Cl)cc1)N/N=C/c1ccc(Cl)cc1`, the “activity, negative = inhibition” value is 1.84% [at 23.6 µM].

On to `CC(=O)S[C@@H]1CC2=CC(=O)CC[C@]2(C)[C@H]2CC[C@@]3(C)[C@@H](CC[C@@]34CCC(=O)O4)[C@H]12`, for which the “activity, negative = inhibition” value was 2.46%.

On to `C[C@]12CCC(=O)C=C1CC[C@@H]1[C@@H]2[C@@H](O)C[C@@]2(C)[C@H]1CC[C@]2(O)C(=O)COC(=O)CCC(=O)O`, for which the “activity, negative = inhibition” value is 2.42% [at 23.6 µM].

With `CC(C)(C)CC(C)(C)c1ccc(O)c(Cc2ccc(Cl)cc2Cl)c1`, the “activity, negative = inhibition” value is -3.72% [at 23.6 µM].

Consider `Cc1onc(-c2c(Cl)cccc2Cl)c1C(=O)N[C@@H]1C(=O)N2[C@@H]1SC(C)(C)[C@@H]2C(=O)O`, for which the “activity, negative = inhibition” value was 0.676% [at 23.6 µM].

For `CCCC(c1cc(C(C)(C)C)c(O)cc1C)c1cc(C(C)(C)C)c(O)cc1C`, the “activity, negative = inhibition” value is 4.84%.

As for `NNc1nc(-c2ccccc2)cs1`, the “activity, negative = inhibition” value is 9.57%.

`[Cl][Au]([Cl])[Cl]`: the “activity, negative = inhibition” value was -3.49%.

As to `CCCCCCCC[N+](CCCCCCCC)(CCCCCCCC)CCCCCCCC`, the “activity, negative = inhibition” value was -11.8%.

As for `CCCCC(CC)COP(=O)(O)OCC(CC)CCCC` (configuration not stated), the Potency entry is “inactive”.

As to `Clc1ccc(C(Cn2ccnc2)OCc2ccc(Sc3ccccc3)cc2)c(Cl)c1` (configuration not stated), the “activity, negative = inhibition” value is -0.206% [at 23.6 µM].

Turning to `O=C1CCCc2c1cc1ccc3cccc4ccc2c1c34`, the “activity, negative = inhibition” value is 2.13%.

On to `N=C1C=CC(=C(c2ccc(N)cc2)c2ccc(N)cc2)C=C1`, for which the “activity, negative = inhibition” value is -5.29%.

As to `NC(=O)NS(=O)(=O)c1ccc(N)cc1`, the “activity, negative = inhibition” value is -3% [at 23.6 µM].

Regarding `O=c1cc(-c2ccc(O)cc2)oc2cc(O)cc(O)c12`, the Potency result is “inactive”.

With `CNc1ccc(O)cc1`, the “activity, negative = inhibition” value is -0.0628%.

For the compound `CCC1=C[C@@H]2CN(C1)Cc1c([nH]c3ccccc13)[C@@](C(=O)OC)(c1cc3c(cc1OC)N(C)[C@H]1[C@@](O)(C(=O)OC)[C@H](OC(C)=O)[C@]4(CC)C=CCN5CC[C@]31[C@@H]54)C2`, the “activity, negative = inhibition” value is 3.2% [at 23.6 µM].

The target is the same in another assay. Briefly: qHTS assay to identify small molecule agonists of the thyrotropin-releasing hormone receptor (TRHR) signaling pathway (AID 1346891). The note with it: TRHR-HEK293 calcium fluorescence, agonist mode; series mostly up to 57.6 µM; activation: at the top concentration. The procedure, abridged: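 TRHR-expressing HEK293 cells were plated 18 h at 37 °C/5% CO2, loaded with calcium dye 2 h at 37 °C, then given compound in DMSO; fluorescence was read kinetically for 3 min at 1 s intervals.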
On to `CCCCC(CC)CN=C(N)NC(N)=NCCCCCCN=C(N)NC(N)=NCC(CC)CCCC` (configuration not stated), for which the “activation” value was -1.13% [at 26.5 µM].

Take `CCCCCCCC[P+](CCCCCCCC)(CCCCCCCC)CCCCCCCC`: the “activation” value is 1.26%.

For `CC(C)(C)C(=O)OCOC(=O)C1N2C(=O)CC2S(=O)(=O)C1(C)C` (configuration not stated), the “activation” value was 0.165% [at 26.5 µM].

For the compound `O=C(N/N=C/c1ccccc1O)c1ccncc1`, the “activation” value is 0.0173% [at 26.5 µM].

In the case of `CCN(Cc1cccnc1)C(=O)c1cccc(Cl)c1[C@]1(C)C(=O)N(Cc2ccc(OC)cc2OC)c2ccc(Cl)cc21`, the “activation” value was 0.0862%.

As to `N/C(=N\N=C\c1ccc(Cl)cc1)N/N=C/c1ccc(Cl)cc1`, the “activation” value is -1.24% [at 26.5 µM].

In the case of `CCCCCCCCCCC=O`, the “activation” value is 0.0932%.

In the case of `CCCCCCCCOc1ccccc1C(=O)Nc1ccc(C(=O)OCC[N+](C)(CC)CC)cc1`, the “activation” value is 0.0119% [at 26.5 µM].

Consider `CC(=O)S[C@@H]1CC2=CC(=O)CC[C@]2(C)[C@H]2CC[C@@]3(C)[C@@H](CC[C@@]34CCC(=O)O4)[C@H]12`, for which the “activation” value was -0.665%.

Turning to `C[C@]12CCC(=O)C=C1CC[C@@H]1[C@@H]2[C@@H](O)C[C@@]2(C)[C@H]1CC[C@]2(O)C(=O)COC(=O)CCC(=O)O`, the “activation” value is -0.343% [at 26.5 µM].

As for `CC(C)(C)CC(C)(C)c1ccc(O)c(Cc2ccc(Cl)cc2Cl)c1`, the “activation” value is 0.404% [at 26.5 µM].

As to `Cc1onc(-c2c(Cl)cccc2Cl)c1C(=O)N[C@@H]1C(=O)N2[C@@H]1SC(C)(C)[C@@H]2C(=O)O`, the “activation” value was -0.226% [at 26.5 µM].

On to `CC[C@H]1O[C@]2(CC[C@@H]1C)C[C@@H]1C[C@@H](C/C=C(\C)C[C@@H](C)/C=C/C=C3\CO[C@@H]4[C@H](O)C(C)=C[C@@H](C(=O)O1)[C@]34O)O2`, for which the “activation” value was -1.32%.

`CCN(CC)CCNC(=O)c1c(C)[nH]c(/C=C2\C(=O)Nc3ccc(F)cc32)c1C`: the “activation” value is 3.67% [at 26.5 µM].

For `CCCC(c1cc(C(C)(C)C)c(O)cc1C)c1cc(C(C)(C)C)c(O)cc1C`, the “activation” value was 0.269%.

Consider `NNc1nc(-c2ccccc2)cs1`, for which the “activation” value was -0.217%.

On to `CCCCCCCCS(=O)C(C)Cc1ccc2c(c1)OCO2` (configuration not stated), for which the “activation” value was 4.43%.

On to `[Cl][Au]([Cl])[Cl]`, for which the “activation” value was -0.386%.

As for `CCCCCCCC[N+](CCCCCCCC)(CCCCCCCC)CCCCCCCC`, the “activation” value was 0.444%.

For `CCCCC(CC)COP(=O)(O)OCC(CC)CCCC` (configuration not stated), the Potency entry was “inactive”.

As to `Clc1ccc(C(Cn2ccnc2)OCc2ccc(Sc3ccccc3)cc2)c(Cl)c1` (configuration not stated), the “activation” value was 0.107% [at 26.5 µM].

`O=C1CCCc2c1cc1ccc3cccc4ccc2c1c34`: the “activation” value is 0.0323%.

As to `N=C1C=CC(=C(c2ccc(N)cc2)c2ccc(N)cc2)C=C1`, the “activation” value is 1.22%.

For the compound `NC(=O)NS(=O)(=O)c1ccc(N)cc1`, the “activation” value was -1.06% [at 26.5 µM].

For the compound `O=c1cc(-c2ccc(O)cc2)oc2cc(O)cc(O)c12`, the Potency result was “inactive”.

In the case of `O=C(Oc1ccccc1)c1ccccc1C(=O)Oc1ccccc1`, the “activation” value is 0.758%.

In the case of `CN(C)c1ccc(C2(c3ccc(N(C)C)cc3)OC(=O)c3cc(N(C)C)ccc32)cc1`, the “activation” value was 0.935%.

`CNc1ccc(O)cc1`: the “activation” value was -0.175%.

Consider `CCC1=C[C@@H]2CN(C1)Cc1c([nH]c3ccccc13)[C@@](C(=O)OC)(c1cc3c(cc1OC)N(C)[C@H]1[C@@](O)(C(=O)OC)[C@H](OC(C)=O)[C@]4(CC)C=CCN5CC[C@]31[C@@H]54)C2`, for which the “activation” value is 0.319% [at 26.5 µM].
